Measured values as given in PubChem BioAssay.
Activity calls are given as the source filed them.

Assay: fission yeast growth modulation, primary screen, strain 972, OD600, 24 h, no modulator (AID 1090);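 further: basal condition with compound alone and no growth modifier present; test concentration not given here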
Conditions: S. pombe 972 growth, higher = more signal, called active from +8 up or from −8 down

Compound | z-score
CCOC(=O)NN=C1C[C@@H](O)[C@@H](O)[C@@H]2[C@@H]3C(=O)N([C@@H](C)c4ccccc4)C(=O)[C@@H]3CC[C@@H]12 | 0.159 (inactive)
COC(=O)[C@@H]1CC[C@H](C)[C@@H](c2ccc(C)cc2)N1C(=O)c1ccc(C=NO[C@@H](C)c2cn([C@H](CO)Cc3ccccc3)nn2)cc1 | 0.249 (inactive)
O=C1CCCC=C1C(O)CCOC(c1ccccc1)(c1ccccc1)c1ccccc1 (stereo not drawn) | -1.92 (inactive)
COC(=O)CC=C[C@@H](C)[C@@H]1C=C[C@H](O)[C@@H](CO)O1 | 1.08 (inactive)
C[C@@H](ON=C1[C@H]2CCn3c(=O)n(-c4ccccc4)c(=O)n3[C@H]2[C@H](O)[C@@H]2O[C@H]12)c1cn([C@@H]2COC[C@H]2O)nn1 | 0.636 (inactive)
CO[C@@H]1COC(=O)[C@H](CCSC)NC(=O)CC=C[C@@H](C)COC(=O)CCC[C@H]1C | 0.583 (inactive)
COc1cccc([C@@H]2Oc3ccc(OC)cc3C(=O)[C@H]2O)c1 | -4.98 (inactive)
C=CC1=C[C@H](O)[C@@H]2O[C@@H]2C12OCCCO2 | 0.199 (inactive)
CCOC(=O)NN=C1C[C@@H](O)[C@@H](O)[C@@H]2[C@@H]3C(=O)N(Cc4ccccc4)C(=O)[C@@H]3CC[C@H]12 | -0.524 (inactive)
COC(=O)[C@@H]1CC[C@H](C)[C@@H](c2ccc(C)cc2)N1C(=O)c1ccc(C=NO[C@H](C)c2cn([C@H](CO)Cc3ccccc3)nn2)cc1 | 0.0048 (inactive)
COc1cc(O)c(C(=O)C=Cc2ccc3c(c2)OCO3)c(OC)c1 | 0.561 (inactive)
CCOC(=O)[C@H](CC(C)C)NC(=O)CCC1CC(OC(=O)NCc2cccc3ccccc23)CC2(CCCC(COC(=O)NCC3CCCCC3)O2)O1 (stereo partly drawn) | -0.947 (inactive)
Cc1cc2c(c(=O)o1)[C@@H](O)[C@H]1O[C@H]1C2=O | -0.0772 (inactive)
Cc1ccc(S(=O)(=O)NC(CCc2ccccc2)CC(=O)C(C)(C)C)cc1 (stereo not drawn) | -1.76 (inactive)
C[C@@H](c1ccccc1)N1C(=O)[C@H]2[C@H]3[C@H](O)[C@H](O)CC(=NO[C@@H]4O[C@H](CO)[C@@H](O)[C@H](O)[C@H]4O)[C@@H]3CC[C@H]2C1=O | 0.149 (inactive)
CCN1C(=O)[C@@H]2[C@H]3C(=CC[C@@H]2C1=O)C1(OCCCO1)[C@H]1O[C@H]1[C@H]3O | -6.63 (inactive)
CCOC(=O)[C@H](CC(C)C)NC(=O)CCC1CC(OC(=O)NCc2cccc3ccccc23)CC2(CCCC(COC(=O)NCCCN3CCCC3=O)O2)O1 (stereo partly drawn) | 0.409 (inactive)
CC(=O)OC[C@H]1OC(ON=CC[C@@H]2C=C[C@H](OC(C)=O)[C@@H](COC(C)=O)O2)[C@H](OC(C)=O)[C@@H](OC(C)=O)[C@@H]1OC(C)=O (stereo partly drawn) | 0.17 (inactive)
COc1ccc(O[C@@H]2[C@H](O)CO[C@@H]2C=Cc2ccccc2)cc1 | -1.51 (inactive)
O=C1[C@H]2[C@H]3[C@H](O)[C@H](O)CC(=NOC[C@@H](O)COCc4ccco4)[C@H]3CC[C@H]2C(=O)N1C[C@@H]1CCCO1 | 0.236 (inactive)
CC(C)=CCCC(C)=CCON=C1C[C@@H](O)[C@@H](O)[C@@H]2[C@@H]3C(=O)N(C(C)(C)C)C(=O)[C@@H]3CC[C@@H]12 | 0.451 (inactive)
C#CCCCON=C1C[C@@H](O)[C@@H](O)[C@@H]2[C@@H]3C(=O)N(CCC(=O)OCC)C(=O)[C@@H]3CC[C@H]12 | -1.32 (inactive)
C[C@H]1CC[C@H]2C(=O)O[C@H](COc3ccc(C(C)(C)C)cc3)CN2[C@@H]1c1ccc(Br)cc1 | -0.725 (inactive)
CC(C)=CCCC(C)=CCON=C1C[C@@H](O)[C@@H](O)[C@@H]2[C@@H]3C(=O)N(c4cccc(Oc5ccccc5)c4)C(=O)[C@@H]3CC[C@@H]12 | -0.153 (inactive)
COc1ccc(O[C@H]2C=C[C@@H](c3ccccc3)O[C@@H]2COC(=O)CCC(C)=NOC(C)CN2CCCc3nc(C)c(C)cc32)cc1 (stereo partly drawn) | -0.629 (inactive)
COC(=O)[C@H](C)NC(=O)CCC1CC(OC(=O)NCc2cccc3ccccc23)CC2(CCCC(COC(=O)NCC(c3ccccc3)c3ccccc3)O2)O1 (stereo partly drawn) | 0.104 (inactive)
C=COC[C@@H]1CN2[C@@H](CC[C@@H](C)[C@@H]2c2ccc(Br)cc2)C(=O)O1 | -17.1 (active)
CCOC(=O)[C@H](CC(C)C)NC(=O)CCC1CC(OC(=O)NCc2cccc3ccccc23)CC2(CCCC(COC(=O)NCCC(C)C)O2)O1 (stereo partly drawn) | -2.7 (inactive)
